# An excerpt weighted towards active compounds, which were near 10% of everything screened.
# BAZ2B block – BAZ2B (human) inhibition. Potency, µM (highest dose often 114 µM), for inactives: at the highest dose activity change, negative = inhibition, most hits filed as inhibitors. AlphaScreen BAZ2B-H3K14Ac peptide displacement. 4.4% of 360,000 active. AID 504333; note: potency is the fitted concentration of half-maximal effect; % is set by controls: 0 for no effect and ±100 for the full control effect; nearly all actives have a fitted effect of over 60% in size
#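 BAZ2B 50 nM plus b-H3(5-23)K14Ac 50 nM, PBS pH 7.4/0.01% Tween-20, 30 min RT; compound added (max 110 uM), 30 min RT; streptavidin donor/Ni-chelate acceptor beads 10 ug/mL final, 20 min dark; AlphaScreen read.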
# JMJD2A Tudor inh – JMJD2A Tudor domain (human) inhibition; 4.4% of 390,000 active; Potency, µM (titrated, usually from 114 µM), for inactives: top-dose activity change, negative = inhibition, usual class: inhibitors; AlphaScreen JMJD2A-Tudor / H3K4me3 peptide binding; O75164; note: potency is the fitted concentration of half-maximal effect; % is set by controls: 0 for no effect and ±100 for the full control effect; nearly all actives have a fitted effect of over 50% in size
# Six1-Eya2 blk – inhibitors of human Six1/Eya2 interaction; Q15475+O00167; AlphaScreen GST-Six1/His-Eya2 binding, biochemical; stronger effect = lower value; activity change, % (test concentration not listed); 0.56% of 360,000 active; AID 651725; in the data active = activity change below about -65%; inconclusive = mostly about -30% to -63%; note: % is set by controls: 0 for no effect and ±100 for the full control effect
#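 AlphaScreen luminescence read after one hour at 37 °C in darkness. Pin-transferred compounds met GST-Six1 and His-Eya2 protein (5X stock 250 nM/500 nM) plus glutathione donor and Ni-chelate acceptor beads (5X, 50 ug/mL).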
# HP1b chromo inh – blocks HP1-beta chromodomain binding to methylated histone tails; AlphaScreen HP1-beta / biotin-H3K9me3 peptide binding; 0.56% of 390,000 active; AID 540317; Potency, µM (titrated, usually from 114 µM), inactives show top-dose activity change, negative = inhibition, most hits filed as inhibitors; P83916; note: potency is the fitted concentration of half-maximal effect; nearly all actives have a fitted effect of over 70% in size
# Target sequence (P83916 whole entry, looked up): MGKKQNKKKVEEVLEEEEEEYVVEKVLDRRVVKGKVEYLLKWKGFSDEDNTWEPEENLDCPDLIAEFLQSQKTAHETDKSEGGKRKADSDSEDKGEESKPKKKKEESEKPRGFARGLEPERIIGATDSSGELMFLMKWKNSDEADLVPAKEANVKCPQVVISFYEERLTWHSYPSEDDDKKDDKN
#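 AlphaScreen: HP1-beta (50 nM) preformed 30 min with biotin-H3(1-18)K9me3 peptide (50 nM) in PBS pH 7.4, 0.01% Tween-20. Compound added for 30 min at RT, then streptavidin donor/nickel chelate acceptor beads (10 ug/mL) for 30 min.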
# G9a block – blocks human histone lysine methyltransferase G9a | 8.8% of 350,000 active | Potency, µM (top dose mostly 102 µM), without a hit: at the highest dose activity, negative = inhibition, most hits filed as inhibitors | AID 504332 | G9a H3K9 monomethylation, AlphaScreen, 2 h | Q96KQ7; note: potency is the fitted concentration of half-maximal effect; % is set by controls: 0 for no effect and ±100 for the full control effect; nearly all actives have a fitted effect of over 75% in size
# Target sequence (Q96KQ7 913-1193 limits assumed): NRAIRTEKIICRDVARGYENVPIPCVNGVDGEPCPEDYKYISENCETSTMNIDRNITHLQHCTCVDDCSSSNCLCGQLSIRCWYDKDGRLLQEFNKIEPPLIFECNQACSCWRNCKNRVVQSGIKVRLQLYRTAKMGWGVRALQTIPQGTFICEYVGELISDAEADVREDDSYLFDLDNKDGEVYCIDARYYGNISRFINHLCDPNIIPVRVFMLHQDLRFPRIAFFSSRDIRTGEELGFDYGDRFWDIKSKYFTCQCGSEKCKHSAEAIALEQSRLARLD
#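 Compounds were preincubated with 20 nM G9a for 15 min, after which biotinylated H3K9 peptide (500 nM) and SAM (20 uM) started a 2 h room-temperature reaction. Monomethylated product was quantified by antibody-based AlphaScreen chemiluminescence.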
# CtBP-E1A inh – CtBP/E1A binding inhibition. AlphaScreen GST-E1A/His-CtBP binding, 1536-well; stronger effect = lower value. activity change, % (test concentration not listed). 0.49% of 340,000 active; in the data active = activity change below about -65%; inconclusive = mostly about -30% to -63%; note: % is set by controls: 0 for no effect and ±100 for the full control effect
#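 Protein mix (5X: 125 nM each GST-E1A, His-CtBP) was incubated with pinned compound 2 h at 37 deg C in dark, in 50 mM Tris pH 8.0 buffer with 300 mM NaCl. Glutathione donor and nickel acceptor beads followed; AlphaScreen signal read after 1 h.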
# * = called active by the depositor; ? = inconclusive; nt = no result given; [ ] = dose if it differs, or a comment. Unless noted, calls come from the whole dose curve; as a rule, active = well fitted inhibition curve with a large enough effect; inconclusive = small, poorly fitted or top-dose-only effect; inactive = no such curve, though single readings can be large or run the other way.
SMILES,BAZ2B block,JMJD2A Tudor inh,Six1-Eya2 blk,HP1b chromo inh,G9a block,CtBP-E1A inh
COc1ccc(/C=C2\CCCC3C2=NN(C(=O)CSc2ncn[nH]2)C3c2ccc(OC)cc2)cc1 (configuration not stated),-37.9%,-31.1%,-20.2,16.8%,-15.5%[59 µM],2.2
CC1=CC(C)(C)Nc2cc(C)c(C)cc21,50.1µM*,50.1µM*,-27.9,?,31.6µM*,6.8
CCCN1CCN(c2ncnc3sc(C(=O)Nc4c(C)cc(C)cc4C)c(C)c23)CC1,-14.9%,-7.3%,nt,34.4%,-18.2%[12.7 µM],nt
C=CCN1C(c2ccccc2)=CS/C1=C(/C#N)c1nnc(N2CCOCC2)n1-c1ccccc1,-34.3%,?,-2.6,14.3%,?,nt
C[N+]1(CC(=O)OCCCC2CCCCC2)CCCC1,-24.6%,?,6.1,?,56.2µM*,0.0
COc1ccc(NC(=O)Nc2nnc(N3CCCC3)s2)cc1,-3.0%,-12.6%,nt,25.8%,-33.1%[59 µM],nt
CCc1cnc2c(c1SC(C(C)=O)C(=O)N(C)C)c(=O)n(C)c(=O)n2C (configuration not stated),-29.9%,28.2µM*,nt,?,4.47µM*,nt
Cc1cc(Cl)c(OCCN2C(=O)NC(C)(C)C2=O)c(Br)c1,0.8%,9.5%,-0.6,30.1%,-0.7%,0.7
COc1cc(CN2CCc3c([nH]c4ccccc34)C2)cc(OC)c1,35.5µM*,7.94µM*,-20.7,?,31.6µM*,-7.5
O=C(Cn1c(=O)c2cccn2c2cccnc21)NCc1cccc(F)c1,-2.8%,-3.3%,nt,29.7%,1.3%[59 µM],nt
COCCN=c1scc(-c2cc(OC)ccc2OC)n1/N=C/c1c[nH]c2ccccc12,11.2µM*,39.8µM*,?,?,10µM*,?
COc1cnc(-c2ccccn2)nc1Sc1ccc(Cl)cc1,-6.5%,?,-7.0,24.3%,22.9%,-10.4
CSc1ncccc1-c1nc2ccccc2[nH]1,10.8%,-8.7%[57.1 µM],-4.0,1.0%,10µM*,8.5
COc1cc(OC)c(NC(=O)Nc2sc3nc4n(c(=O)c3c2C)CCC(C)CC4)cc1Cl (configuration not stated),-1.6%,-5.8%,nt,32.9%,0.1%[59 µM],nt
CCCc1cc(Nc2cccc(OCC)c2)n2ncnc2n1,8.0%,-1.3%,-5.9,38.1%,56.2µM*,5.0
CN(C)c1cccc(C(=O)N2CCC(c3c[nH]c4ccccc34)(c3c[nH]c4ccccc34)CC2)c1,?,?,nt,-21.4%,?,nt
O=[N+]([O-])c1cc(-c2cnc3ccccc3n2)ccc1Oc1ccc(Cl)cc1,?,-32.9%,-22.5,10.1%,14.1µM*,-13.1
CCOc1ccc(CCNC(=O)C2CC(C)=CCC2C(=O)O)cc1OCC (configuration not stated),50.1µM*,25.1µM*,-8.0,?,22.4µM*,3.9
O=C1/C(=C\c2cccs2)Sc2ccc3ccccc3c21,?,?,-24.1,?,7.94µM*,-20.6
COC(=O)C(Cc1ccccc1)NS(=O)(=O)c1cc(Br)ccc1Br (configuration not stated),nt,-4.8%,nt,39.2%,nt,nt
Cc1ccc(-c2noc(C3CCN(S(=O)(=O)c4ccc5c(c4)OCCO5)CC3)n2)o1,-6.1%,-13.0%,-6.9,5.4%,15.8µM*,-17.7
CC(C)(c1ccccc1)c1ccc(OCC2CO2)cc1 (configuration not stated),110.6%,190.3%,17.4,135.0%,257.9%,37.2
O=C(CSc1ncc2c(n1)-c1ccccc1N(Cc1ccc(F)cc1)S2(=O)=O)c1ccc(Cl)cc1,1.3%,13.6%,nt,40.0%,-1.9%[59 µM],nt
Cc1ccccc1-c1noc(-c2ccc(N3CCCC3)c([N+](=O)[O-])c2)n1,-2.1%,-8.9%,nt,45.2%,?,nt
CCN(C(=O)COC(=O)CSc1ccc([N+](=O)[O-])cc1)C1CCS(=O)(=O)C1 (configuration not stated),-4.6%,35.5µM*,0.0,50.1µM*,17.9%,1.9
SMILES,BAZ2B block,JMJD2A Tudor inh,Six1-Eya2 blk,HP1b chromo inh,G9a block,CtBP-E1A inh
Oc1ccccc1/C=N/Nc1nc2ccccc2o1,-1.6%,-23.9%,-71.6*,31.3%,nt,-77.1*
COc1ccc(C2=Nn3c(nnc3-c3cc(OC)cc(OC)c3)SC2)cc1,nt,-23.4%,nt,nt,nt,nt
COC(=O)C1=C(C(=O)OC)SC2(S1)C(C(=O)OC)=C(C(=O)OC)SC1=C2c2cc(C)ccc2NC1(C)C,?,56.2µM*,5.7,-80.5%,?,-9.6
CCC(=O)N1CCc2cc(Br)cc(S(=O)(=O)N3CCCC(C(=O)Nc4ccc(C)c(F)c4)C3)c21 (configuration not stated),2.4%,-17.1%,nt,11.5%,10.8%[59 µM],nt
Nc1cccc(Nc2ncnc3ccccc23)c1,50.1µM*,4.4%,-0.3,20.3%,-14.3%[0.501 µM],nt
O=C(N/N=C/c1ccc(N2CCCCC2)o1)c1ccccc1,-9.5%,50.1µM*,2.3,?,10µM*,-4.5
S=c1[nH]nc(CCc2nc3ccccc3[nH]2)n1-c1ccccc1,-10.7%,-93.7%,-0.4,15.6%,?,nt
CC(=O)NC(=S)Nc1cccc([N+](=O)[O-])c1,-26.5%,-9.7%,0.6,3.0%,-32.9%,0.0
COc1ccccc1OCCn1c(NC(=O)c2ccccc2Cl)nc2ccccc21,-25.5%,-17.2%,nt,36.4%,17.3%[59 µM],nt
Cc1ccc(S(=O)(=O)N2CCCCC2)cc1NC(=O)CCCOc1ccccc1,7.7%,-8.2%,-11.9,17.9%,?,-0.8
COC(=O)c1[nH]c2ccccc2c1NC(=O)CN1CCN(c2cccc(OC)c2)C(C)C1 (configuration not stated),?,15.8µM*,?,?,11.7%[2.33 µM],-24.7
CC1(C)Cc2c(cnn2-c2ccc(F)cc2)C(NC(=O)C2=NNC(=O)CC2)C1 (configuration not stated),-1.5%,15.8µM*,-1.7,13.3%,13.4%,1.7
Cc1ccc(NC(=O)c2cc3c(-c4ccccc4)nn(-c4ccccc4)c3s2)cc1,-2.4%,-12.4%,nt,25.1%,-4.3%[59 µM],nt
CS(=O)(=O)c1ccc2c(c1)sc1nc(=O)c(/C=C3/C=CC(=O)C(O)=C3)c(N)n12,14.1µM*,7.08µM*,-13.5,15.8µM*,5.01µM*,3.2
O=[N+]([O-])c1ccc(CSc2ccc(S(=O)(=O)N3CCOCC3)cn2)cc1,-26.7%,-23.4%,-20.6,7.0%,20µM*,-2.6
OCCCCCNc1ncnc2ccccc12,-3.2%,1.4%,4.2,42.8%,27.7%[59 µM],1.9

# Assay outcomes (PubChem)
